From PubChem BioAssay
Hits are enriched below; roughly 28% of the tested compounds scored in any of these assays.
CYP2C19 activ: human CYP2C19 activators, primary screen, biochemical, luminescence; Cytochrome P450 2C19 (Homo sapiens), P33261; recombinant CYP2C19, luciferin-H EGE luminescence; stronger effect = higher value; 0 = fully inhibited enzyme, 1 = untreated enzyme; activation factor at 5 µM; AID 1025, 2008; 96,000 tested, under 10 active;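 active = activation factor of at least 2 at 5 µM in the primary screen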;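 note: 0 = wells with 2.5 mM tranylcypromine and 1 = vehicle-only wells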
PTK2B oligo ant: antagonists of Pyk2 self-association, primary screen, Q293 cells, FERM NanoBiT luminescence, HTS; 99,000 tested, 0.83% active; z-score (the deposit names both 25 µM and 10 µM); Protein-tyrosine kinase 2-beta (Homo sapiens), Q14289; stronger effect = lower value; AID 1347419, 2020;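 active = Z-score of -3 or lower, scaled per plate to the spread of control and sample wells; inactive = z-score above -3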;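 note: negative z-score means lost luminescence so less FERM oligomerization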
CYP2C9 act: human CYP2C9 activators, primary screen, biochemical, luminescence; AID 1024, 2008; 96,000 tested, 1.4% active; activation factor at 5 µM; Cytochrome P450 2C9 (Homo sapiens), P11712; recombinant CYP2C9, luciferin-H conversion; stronger effect = higher value; factor 1 = untreated enzyme, 0 = blocked;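 active = activation factor of 2 or more for CYP2C9 at a 5 µM dose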;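 note: 0 = sulfaphenazole-blocked wells and 1 = vehicle-only wells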
Target sequence (P11712 whole entry, looked up): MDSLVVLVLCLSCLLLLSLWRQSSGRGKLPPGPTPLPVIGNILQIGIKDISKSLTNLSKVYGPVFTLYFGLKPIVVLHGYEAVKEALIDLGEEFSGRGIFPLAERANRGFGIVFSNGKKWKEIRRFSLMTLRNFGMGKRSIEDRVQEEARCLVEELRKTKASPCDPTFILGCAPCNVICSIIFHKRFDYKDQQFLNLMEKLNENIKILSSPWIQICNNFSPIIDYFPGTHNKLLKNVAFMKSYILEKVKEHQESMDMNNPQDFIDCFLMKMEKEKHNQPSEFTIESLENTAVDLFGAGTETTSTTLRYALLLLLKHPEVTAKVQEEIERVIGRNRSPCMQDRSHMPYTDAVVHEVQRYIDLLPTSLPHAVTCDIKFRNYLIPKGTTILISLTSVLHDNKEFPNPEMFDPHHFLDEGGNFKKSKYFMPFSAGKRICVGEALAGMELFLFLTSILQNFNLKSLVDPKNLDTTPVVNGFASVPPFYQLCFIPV
CYP2C9 inh: blockers of cytochrome P450 2C9 activity – biochemical, luminescence, ADME assay, primary screen; P11712; CYP2C9 Supersomes, luciferin-H conversion; inhibition, % at 5 µM; 96,000 tested, 20% active;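 active = blocking of liver enzyme CYP2C9 beyond about 50% at 5 µM, limit read from the data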
CYP2C19 inh: blockers of cytochrome P450 2C19 activity – biochemical, luminescence, ADME assay, primary screen. inhibition, % at 5 µM. CYP2C19 Supersomes, luciferin-H EGE luminescence, 30 min. 96,000 tested, 21% active;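 active = CYP2C19 inhibition above a set limit at 5 µM in the primary screen, cut at about 50% in these data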;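 note: plate controls were negative control wells for no effect and 2.5 mM tranylcypromine positive control for full effect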
* hit, by the source's call.

For Cc1ccc(NC(=O)/C(=C/c2ccncc2)NC(=O)c2ccccc2)cc1 the results were PTK2B oligo ant 0.4.
For Cc1cc(N2CCCCC2)n2ncc(-c3ccc(Cl)cc3)c2n1 the results were CYP2C19 activ 0.7, PTK2B oligo ant -0.06, CYP2C9 act 0.4, CYP2C9 inh 57* and CYP2C19 inh 29.
For COc1ccc(-c2nnc(SCc3ccccn3)n2C)cc1 the results were PTK2B oligo ant -0.12.
COc1ccc2c(c1)c(C(O)CN1CCC(Cc3ccccc3)CC1)c(C)n2C (stereo not drawn) was read as CYP2C19 activ 1, PTK2B oligo ant 0.49, CYP2C9 act 1, CYP2C9 inh 1 and CYP2C19 inh 0.
Cc1nc2scc(-c3ccco3)c2c(=O)n1/N=C/N(C)C was read as CYP2C19 activ 0.4, PTK2B oligo ant 1.5, CYP2C9 act 0.8, CYP2C9 inh 20 and CYP2C19 inh 65*.
CSc1nc2nccc(-c3ccc(Oc4ccccc4)cc3)n2n1 was read as CYP2C19 activ 0.5, PTK2B oligo ant 1.1, CYP2C9 act 0.4, CYP2C9 inh 56* and CYP2C19 inh 51*.
`O=S(=O)(Nc1cc(Cl)ccc1N1CCCCC1)c1cccs1` gave CYP2C19 activ 0.2, PTK2B oligo ant 0.3, CYP2C9 act 0.5, CYP2C9 inh 53* and CYP2C19 inh 82*.
`Cc1ccc(-c2noc(-c3ccccc3C(=O)N3CCCC3)n2)cc1` gave CYP2C19 activ 0.7, PTK2B oligo ant -0.95, CYP2C9 act 0.7, CYP2C9 inh 33 and CYP2C19 inh 27.
`O=C(Nc1ccc(S(=O)(=O)NC2CCCC2)cc1)c1cnccn1` gave CYP2C19 activ 0.7, PTK2B oligo ant 0.57, CYP2C9 act 0.1, CYP2C9 inh 95* and CYP2C19 inh 28.
CCOc1ccc2ccccc2c1/C=N/n1cncn1 was read as CYP2C19 activ 0.5, PTK2B oligo ant -0.95, CYP2C9 act 0.4, CYP2C9 inh 58* and CYP2C19 inh 49.
`O=C1C2C3c4ccccc4C(c4ccccc43)C2C(=O)N1c1nc(-c2ccccc2)cs1` (stereo not drawn) gave CYP2C19 activ 0.8, PTK2B oligo ant -0.47, CYP2C9 act 0.4, CYP2C9 inh 62* and CYP2C19 inh 24.
CS(=O)(=O)N(CC(=O)NCCC1=CCCCC1)C1CCCCC1 was read as CYP2C19 activ 0.3, PTK2B oligo ant -0.42, CYP2C9 act 0.3, CYP2C9 inh 69* and CYP2C19 inh 71*.
For O=c1c2ccccc2nc2n1CCS2 the results were CYP2C19 activ 1, PTK2B oligo ant -0.2, CYP2C9 act 0.9, CYP2C9 inh 5 and CYP2C19 inh -1.
For Oc1ccc(CNCC2COc3ccccc3O2)cc1 (stereo not drawn) the results were CYP2C19 activ 0.4, PTK2B oligo ant -0.88, CYP2C9 act 1, CYP2C9 inh 1 and CYP2C19 inh 56*.
For CNC(=O)c1cc2c(s1)CCCCCC2 the results were PTK2B oligo ant -0.02.
Screening COc1ccccc1/C=N/NC(=O)c1nnn(-c2nonc2N)c1CSC1=NCCS1 returned PTK2B oligo ant 0.56.
Screening Cn1cnnc1SCc1ccc(-c2ccc(Br)cc2)o1 returned CYP2C19 activ 0.1, PTK2B oligo ant -0.1, CYP2C9 act 0.4, CYP2C9 inh 56* and CYP2C19 inh 93*.
Screening COc1ccc(C2C(C(=O)NCCN(C)C)c3ccccc3C(=O)N2C)cc1OC (stereo not drawn) returned CYP2C19 activ 1.2, PTK2B oligo ant 0.07, CYP2C9 act 1.1, CYP2C9 inh -12 and CYP2C19 inh -21.
`C=CCOC(=O)C1=C(C)NC(SCC)=C(C#N)C1c1ccc(Cl)cc1` (stereo not drawn) gave CYP2C19 activ 0.5, PTK2B oligo ant -3.2*, CYP2C9 act 0.1, CYP2C9 inh 86* and CYP2C19 inh 53*.
Screening CC(C)CN(C(=O)c1nn(C)c(=O)c2ccccc12)c1nc2ccccc2s1 returned CYP2C19 activ 0.5, PTK2B oligo ant 1.4, CYP2C9 act 0.2, CYP2C9 inh 77* and CYP2C19 inh 53*.
For COC(=O)c1ccc(Cl)c(-c2ccc(/C=N/NC(=O)Nc3ccccc3)o2)c1 the results were CYP2C19 activ 0.8, PTK2B oligo ant -3.2*, CYP2C9 act 0.7, CYP2C9 inh 30 and CYP2C19 inh 21.
COc1ccccc1NC(=O)CSc1nnnn1Cc1ccccc1 was read as CYP2C19 activ 0.1, PTK2B oligo ant 0.21, CYP2C9 act 1, CYP2C9 inh 2 and CYP2C19 inh 92*.
COc1ccccc1/C=N/Nc1nccnc1Cl was read as CYP2C19 activ 0.5, PTK2B oligo ant -0.13, CYP2C9 act 0.5, CYP2C9 inh 47 and CYP2C19 inh 51*.
Screening O=C(COc1ccc(Br)cc1CO)Nc1ccc(F)cc1 returned CYP2C19 activ 0, PTK2B oligo ant -0.82, CYP2C9 act 0.1, CYP2C9 inh 88* and CYP2C19 inh 99*.
Screening Brc1cccc(-c2cnc3n2CCCCC3)c1 returned CYP2C19 activ 0.2, PTK2B oligo ant 0.42, CYP2C9 act 0.9, CYP2C9 inh 7 and CYP2C19 inh 83*.
COC(=O)C1(C(=O)OC)NOC2C(=O)N(c3ccccc3)C(=O)C21 (stereo not drawn) was read as CYP2C19 activ 1, PTK2B oligo ant 0.62, CYP2C9 act 1, CYP2C9 inh 0 and CYP2C19 inh 1.
`CC(C)CNC(=O)COC(=O)CCC(=O)c1ccc(F)cc1` gave CYP2C19 activ 0.6, PTK2B oligo ant 1.2, CYP2C9 act 0.8, CYP2C9 inh 17 and CYP2C19 inh 36.
For COc1ccc2cc(C(=O)NCc3ccco3)c(=O)oc2c1 the results were CYP2C19 activ 0.8, PTK2B oligo ant 0.64, CYP2C9 act 0.8, CYP2C9 inh 18 and CYP2C19 inh 24.
COc1cc(OC)c(OC)cc1/C=N/NC(=O)CC1C(=O)NN=C1C (stereo not drawn) was read as CYP2C19 activ 1.1, PTK2B oligo ant 0.25, CYP2C9 act 1.1, CYP2C9 inh -9 and CYP2C19 inh -8.
